Measurements taken from PubChem BioAssay.
Active and inactive are the calls of the source. Unless noted, the rule behind the calls is not given here.

Columns and labels:
[1] = anti-His antibody binders, primary screen, artefact control for SMM control protein annotation, biochemical, small-molecule microarray, 635 nm fluorescence (AID 1128); settings: anti-His Alexa647 antibody binding, higher = more signal;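 note: score merges feature fluorescence with signal-to-noise for each printed compound spot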
[2] = system: Human papillomavirus type 1a E7 protein (residues 1-88); assay: HPV1a E7 small-molecule binders, primary screen, biochemical, small-molecule microarray, residues 1-88, 635 nm (AID 1129); settings: small-molecule microarray binding, fluorescence 635 nm; higher = more signal
[3] = molecular target: Focal adhesion kinase 1 (Homo sapiens) (UniProt Q05397); assay: small-molecule microarray binders of FAK, primary screen, biochemical, 635/667 nm fluorescence, BSA, DTT (AID 1130); settings: PTK2 binding, 635 nm fluorescence, higher = more signal;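 note: composite of spot emission at 667 nm and signal to noise over triplicate slides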
[4] = system: Fibrinogen (Alexa647-labelled); assay: fibrinogen binders on compound microarrays, profiling panel, artefact control for SMM control-protein annotation, biochemical, small-molecule microarray, 635/667 nm fluorescence (AID 1131); settings: fibrinogen-A647 binding fluorescence, higher = more signal;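 note: z-score merges 667 nm fluorescence with per-spot signal-to-noise over triplicate slides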
[5] = molecular target: Follistatin (Homo sapiens) (UniProt P19883); assay: follistatin binders on small-molecule microarrays, primary screen, biochemical, small-molecule microarray, 635/667 nm fluorescence (AID 1132); settings: FST binding, 635 nm fluorescence, higher = more signal
[6] = molecular target: Fibroblast growth factor 2 (Homo sapiens) (UniProt P09038); assay: FGF2 binders on small-molecule microarrays, primary screen, biochemical, small-molecule microarray, 635/667 nm fluorescence (AID 1133); settings: small-molecule microarray binding, FGF2, fluorescence 635/667; higher = more signal
[7] = mitochondrial membrane potential change in A549 cells, profiling panel, cell-based, JC-1 fluorescence, basal, 24 h, 100 nL (AID 1138); settings: higher = more signal;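 note: A549 lung adenocarcinoma cells under basal conditions with no added stimulus; test concentration not given here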
Lefty1 = Lefty1 binders on small-molecule microarrays, primary screen, biochemical, small-molecule microarray, 635/667 nm fluorescence (AID 1139); settings: small-molecule microarray binding, fluorescence 635/667; higher = more signal
[8] = system: wheat germ agglutinin (Triticum aestivum), Alexa647-labelled; assay: wheat germ agglutinin binders on compound microarrays, profiling panel, artefact control for SMM control-protein annotation, biochemical, small-molecule microarray, 635/667 nm fluorescence (AID 1140); settings: WGA-A647 binding, 635 nm fluorescence, higher = more signal;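 note: score merges 667 nm feature emission with signal to noise over triplicate slides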
[9] = molecular target: Luciferin 4-monooxygenase (Photinus pyralis) (UniProt P08659); assay: firefly luciferase enzyme inhibitors, primary screen, biochemical, luminescence, purified enzyme, 2006 set (AID 1141); settings: SteadyGlo luminescence, 30 min, higher = more signal, called active from +8 up or from −8 down;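 note: cell-free assay with purified firefly luciferase at 100 ng per well in PBS; test concentration not given here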
[10] = system: Wnt5a (protein binding on small-molecule microarray); assay: Wnt5a binders on small-molecule microarray, primary screen, biophysical, 635/667 nm fluorescence (AID 1142); settings: 635 nm fluorescence, higher = more signal;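 note: fluorescence read at 667 nm with signal to noise per printed feature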
[11] = cell viability in Huh7 cells, primary screen, cytotoxicity control for HCV replication inhibitor project, CellTiter-Glo luminescence, basal, 48 h (AID 1143); settings: Huh7 HCV replicon, higher = more signal, called active from +8 up or from −8 down;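 note: Huh7 hepatoma cells carrying a hepatitis C replication reporter with no stimulus; test concentration not given here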
[12] = P. aeruginosa biofilm formation inhibitors, primary screen, PAO1 strain, BacTiter-Glo luminescence, LB-PBS (AID 1144); settings: 12 h, higher = more signal
[13] = CREB reporter modulators without forskolin, primary screen, cell-based, PC12, CRE-LacZ reporter, unstimulated (AID 1145); settings: no forskolin, luminescence, 4.5 h, higher = more signal, called active from +8 up or from −8 down
[14] = CREB reporter modulators under forskolin, primary screen, cell-based, PC12, CRE-LacZ reporter, forskolin-stimulated (AID 1146); settings: luminescence, 4.5 h, higher = more signal, called active from +8 up or from −8 down;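 note: PC12 cells with 6xCRE LacZ reporter stimulated by forskolin 10 µM; beta-galactosidase reporter signal reflecting CREB driven transcription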
[15] = molecular target: Streptavidin (Streptomyces avidinii) (UniProt P22629); assay: streptavidin binders on small-molecule microarray, primary screen, artefact control for SMM compound annotation, biophysical, 635/667 nm fluorescence (AID 1147); settings: streptavidin binding, higher = more signal;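 note: signal reflects streptavidin binding to arrayed compounds as a control protein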
[16] = small-molecule binders of probe aInhba, primary screen, biochemical, small-molecule microarray, 635/667 nm fluorescence (AID 1148); settings: higher = more signal;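 note: score merges 667nm spot fluorescence with signal-to-noise for antibody binding to printed compounds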
Torsin-1A (Homo sapiens) [17] = molecular target: Torsin-1A (Homo sapiens) (UniProt O14656); assay: torsin A binders from cell lysate, primary screen, small-molecule microarray, wild-type, 635/667 nm (AID 1149); settings: COS7 hTOR1A-WT lysate, 635 nm fluorescence, higher = more signal
Torsin-1A (Homo sapiens) [18] = molecular target: Torsin-1A (Homo sapiens) (UniProt O14656); assay: small-molecule binders of mutant TOR1A in lysate, primary screen, cell lysate, small-molecule microarray, COS7 lysate, 635/667 nm fluorescence (AID 1150); settings: COS7 hTOR1A mutant lysate, 635 nm fluorescence, higher = more signal;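 note: score pools 667 nm emission and signal to noise measuring lysate protein binding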
[19] = system: Sonic hedgehog protein (Shh); assay: small-molecule binders of Shh protein, primary screen, biochemical, small-molecule microarray, 635/667 nm fluorescence (AID 1151); settings: small-molecule microarray binding, 635 nm fluorescence; higher = more signal;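 note: Shh protein binding to compounds spotted on small-molecule microarray slides; score combines spot fluorescence intensity with signal-to-noise across triplicate slides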

Torsin-1A (Homo sapiens), sequence (O14656 whole entry, looked up): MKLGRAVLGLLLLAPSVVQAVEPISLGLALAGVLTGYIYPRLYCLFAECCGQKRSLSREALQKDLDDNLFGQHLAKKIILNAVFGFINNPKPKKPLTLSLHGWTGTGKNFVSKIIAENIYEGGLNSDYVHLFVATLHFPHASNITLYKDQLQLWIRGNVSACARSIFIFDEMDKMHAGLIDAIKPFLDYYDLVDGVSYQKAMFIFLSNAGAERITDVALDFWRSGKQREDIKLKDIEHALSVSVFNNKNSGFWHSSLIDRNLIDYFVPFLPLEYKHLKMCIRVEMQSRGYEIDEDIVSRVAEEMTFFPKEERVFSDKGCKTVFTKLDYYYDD
Fibroblast growth factor 2 (Homo sapiens), sequence (P09038 whole entry, looked up): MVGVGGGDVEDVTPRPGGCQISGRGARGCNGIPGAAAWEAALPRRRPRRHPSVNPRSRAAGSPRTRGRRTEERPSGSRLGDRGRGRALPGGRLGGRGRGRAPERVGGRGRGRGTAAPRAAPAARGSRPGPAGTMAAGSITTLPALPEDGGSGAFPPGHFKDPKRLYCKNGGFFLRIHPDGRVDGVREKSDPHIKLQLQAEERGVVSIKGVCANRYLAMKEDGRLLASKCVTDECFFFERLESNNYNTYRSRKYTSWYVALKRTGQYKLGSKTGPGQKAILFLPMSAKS
Streptavidin (Streptomyces avidinii), sequence (P22629 whole entry, looked up): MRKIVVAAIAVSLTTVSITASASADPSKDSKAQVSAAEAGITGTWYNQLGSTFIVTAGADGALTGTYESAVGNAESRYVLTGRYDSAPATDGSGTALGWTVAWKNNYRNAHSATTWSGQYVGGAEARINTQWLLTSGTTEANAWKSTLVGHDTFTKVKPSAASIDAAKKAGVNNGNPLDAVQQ
Follistatin (Homo sapiens), sequence (P19883 whole entry, looked up): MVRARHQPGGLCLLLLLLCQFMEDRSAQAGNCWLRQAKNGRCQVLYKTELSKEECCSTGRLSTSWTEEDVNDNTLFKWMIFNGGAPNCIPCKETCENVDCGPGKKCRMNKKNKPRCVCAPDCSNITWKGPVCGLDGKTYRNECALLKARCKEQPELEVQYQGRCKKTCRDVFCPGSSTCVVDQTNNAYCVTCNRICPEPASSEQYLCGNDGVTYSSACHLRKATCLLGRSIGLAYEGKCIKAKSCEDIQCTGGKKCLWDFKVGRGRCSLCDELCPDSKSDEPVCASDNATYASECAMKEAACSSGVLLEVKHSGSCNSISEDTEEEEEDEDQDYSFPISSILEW
Focal adhesion kinase 1 (Homo sapiens), sequence (Q05397 whole entry, looked up): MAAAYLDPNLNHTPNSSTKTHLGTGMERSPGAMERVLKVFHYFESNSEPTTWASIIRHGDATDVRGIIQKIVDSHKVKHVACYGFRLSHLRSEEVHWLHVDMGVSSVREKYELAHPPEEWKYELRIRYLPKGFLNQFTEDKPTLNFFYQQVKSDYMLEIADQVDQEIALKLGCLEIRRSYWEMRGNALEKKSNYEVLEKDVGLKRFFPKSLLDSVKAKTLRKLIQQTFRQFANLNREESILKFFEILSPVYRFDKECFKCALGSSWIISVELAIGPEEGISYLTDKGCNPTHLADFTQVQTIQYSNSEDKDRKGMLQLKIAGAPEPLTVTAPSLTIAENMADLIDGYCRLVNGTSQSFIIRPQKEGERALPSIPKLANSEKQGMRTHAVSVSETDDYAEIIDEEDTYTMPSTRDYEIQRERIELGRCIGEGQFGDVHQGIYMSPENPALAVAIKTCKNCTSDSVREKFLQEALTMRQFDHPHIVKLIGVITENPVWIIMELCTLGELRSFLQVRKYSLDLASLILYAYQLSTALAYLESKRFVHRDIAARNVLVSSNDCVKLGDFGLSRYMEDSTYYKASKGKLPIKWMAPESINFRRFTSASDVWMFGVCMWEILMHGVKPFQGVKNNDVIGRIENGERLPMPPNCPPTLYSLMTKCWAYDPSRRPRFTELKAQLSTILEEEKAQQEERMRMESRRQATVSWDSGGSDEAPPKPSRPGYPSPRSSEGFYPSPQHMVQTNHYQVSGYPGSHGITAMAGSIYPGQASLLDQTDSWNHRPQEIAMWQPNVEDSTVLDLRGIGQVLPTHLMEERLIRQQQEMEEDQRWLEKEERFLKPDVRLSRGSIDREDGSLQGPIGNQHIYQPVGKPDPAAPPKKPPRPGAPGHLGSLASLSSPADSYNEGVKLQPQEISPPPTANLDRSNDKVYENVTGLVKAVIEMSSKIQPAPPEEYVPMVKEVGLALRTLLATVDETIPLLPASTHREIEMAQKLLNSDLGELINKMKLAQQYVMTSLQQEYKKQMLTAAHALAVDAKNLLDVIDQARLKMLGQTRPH
Luciferin 4-monooxygenase (Photinus pyralis), sequence (P08659 whole entry, looked up): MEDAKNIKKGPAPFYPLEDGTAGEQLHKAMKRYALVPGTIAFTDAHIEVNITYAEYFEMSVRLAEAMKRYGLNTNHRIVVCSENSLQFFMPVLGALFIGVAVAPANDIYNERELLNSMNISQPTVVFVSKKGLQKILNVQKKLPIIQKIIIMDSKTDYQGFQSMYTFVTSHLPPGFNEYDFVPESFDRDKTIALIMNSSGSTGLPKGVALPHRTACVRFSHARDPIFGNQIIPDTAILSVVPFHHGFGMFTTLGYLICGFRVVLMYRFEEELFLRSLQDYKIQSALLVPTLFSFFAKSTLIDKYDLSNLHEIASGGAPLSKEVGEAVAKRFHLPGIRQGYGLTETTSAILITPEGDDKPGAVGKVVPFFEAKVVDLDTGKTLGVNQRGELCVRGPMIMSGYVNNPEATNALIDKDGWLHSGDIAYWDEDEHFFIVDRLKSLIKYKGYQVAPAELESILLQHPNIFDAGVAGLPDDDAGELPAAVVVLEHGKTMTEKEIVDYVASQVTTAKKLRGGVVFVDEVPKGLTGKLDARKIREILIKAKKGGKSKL

[N-]=[N+]=NCc1ccccc1[C@H]1OC(c2ccc(OCCCO)cc2)=N[C@@]1(Cc1ccccc1)C(=O)NCc1ccccc1
composite z-score [1]: 0.517 | composite z-score [2]: 1.17 | composite z-score [3]: 0.365 | composite z-score [4]: 0.954 | composite z-score [5]: 1.13 | composite z-score [6]: 0.0948 | z-score [7]: 1.2 | composite z-score (Lefty1): -0.352 | composite z-score [8]: 0.468 | z-score [9]: -0.658 (inactive) | composite z-score [10]: 0.348 | z-score [11]: -3.57 (inactive) | z-score [12]: -0.862 (inactive) | z-score [13]: -0.0108 (inactive) | z-score [14]: -0.157 (inactive) | composite z-score [15]: 1.15 | composite z-score [16]: -0.466 | composite z-score (Torsin-1A (Homo sapiens) [17]): 0.247 | composite z-score (Torsin-1A (Homo sapiens) [18]): 0.714 | composite z-score [19]: 0.144

COC(=O)[C@@]1(Cc2ccc(OC)cc2)[C@H]2c3cc(C(=O)N4CCCC4)n(Cc4ccccc4)c3C[C@H]2CN1C(=O)c1ccccc1
composite z-score [1]: 3 | composite z-score [2]: 1.25 | composite z-score [3]: 1.32 | composite z-score [4]: 1 | composite z-score [5]: 0.506 | composite z-score [6]: -0.368 | z-score [7]: 0.581 | composite z-score (Lefty1): -0.292 | composite z-score [8]: 1.1 | z-score [9]: 2.01 (inactive) | composite z-score [10]: 2.34 | z-score [11]: -2.68 (inactive) | z-score [12]: 0.888 (inactive) | z-score [13]: 0.194 (inactive) | z-score [14]: -0.754 (inactive) | composite z-score [15]: 2.04 | composite z-score [16]: 1.76 | composite z-score (Torsin-1A (Homo sapiens) [17]): -0.0218 | composite z-score (Torsin-1A (Homo sapiens) [18]): 0.107 | composite z-score [19]: -0.442

CCOC(=O)C[C@H]1[C@H](OC(=O)c2ccc(C(=O)c3ccccc3)cc2)[C@@H](NC(=O)c2ccc(-c3ccccc3)cc2)c2cc(OCCCO)ccc2N1C(=O)c1ccccc1
composite z-score [1]: 0.256 | composite z-score [2]: 0.87 | composite z-score [3]: 0.644 | composite z-score [4]: 0.803 | composite z-score [5]: 0.559 | composite z-score [6]: 0.59 | z-score [7]: -0.187 | composite z-score (Lefty1): 0.712 | composite z-score [8]: 0.131 | z-score [9]: -0.265 (inactive) | composite z-score [10]: 0.0074 | z-score [11]: 0.294 (inactive) | z-score [12]: 0.0763 (inactive) | z-score [13]: 0.0035 (inactive) | z-score [14]: -0.254 (inactive) | composite z-score [15]: 1.11 | composite z-score [16]: -0.128 | composite z-score (Torsin-1A (Homo sapiens) [17]): 0.117 | composite z-score (Torsin-1A (Homo sapiens) [18]): 0.311 | composite z-score [19]: 1.08

CC(C)C[C@@H]1NC(=O)[C@@H]2C[C@H](C(=O)NCCCCCN)[C@H](c3cccc(OCCO)c3)N2C1=O
composite z-score [1]: 1.19 | composite z-score [2]: 1.04 | composite z-score [3]: 1.13 | composite z-score [4]: 0.93 | composite z-score [5]: 0.555 | composite z-score [6]: 0.591 | z-score [7]: 1.18 | composite z-score (Lefty1): 0.288 | composite z-score [8]: 1.13 | z-score [9]: -1.21 (inactive) | composite z-score [10]: 0.794 | z-score [11]: -0.542 (inactive) | z-score [12]: -1.64 (inactive) | z-score [13]: 0.0043 (inactive) | z-score [14]: 0.442 (inactive) | composite z-score [15]: 1.05 | composite z-score [16]: -0.0736 | composite z-score (Torsin-1A (Homo sapiens) [17]): 0.941 | composite z-score (Torsin-1A (Homo sapiens) [18]): 0.919 | composite z-score [19]: 1.05

COCCOC(=O)N1C(=O)[C@@]2(c3cc(C#CCCO)ccc31)[C@H](C(=O)N1CCc3cc(OC)c(OC)cc3C1)[C@H]1C(=O)O[C@H](c3ccccc3)[C@H](c3ccccc3)N1[C@@H]2c1ccc(O)cc1
composite z-score [1]: 1.89 | composite z-score [2]: 1.22 | composite z-score [3]: 0.831 | composite z-score [4]: 0.904 | composite z-score [5]: 0.949 | composite z-score [6]: 0.622 | z-score [7]: 0.188 | composite z-score (Lefty1): 0.791 | composite z-score [8]: 0.393 | z-score [9]: -0.407 (inactive) | composite z-score [10]: 0.304 | z-score [11]: -0.173 (inactive) | z-score [12]: -0.14 (inactive) | z-score [13]: -0.815 (inactive) | z-score [14]: -0.742 (inactive) | composite z-score [15]: 0.25 | composite z-score [16]: 0.132 | composite z-score (Torsin-1A (Homo sapiens) [17]): 0.73 | composite z-score (Torsin-1A (Homo sapiens) [18]): 0.538 | composite z-score [19]: 0.918
